From PubChem BioAssay
An excerpt weighted towards active compounds, which were near 19% of everything screened.
IL-1B inflam inh – blocks inflammasome-driven IL-1 beta release; AID 743279; THP-1 LPS/ATP IL-1B secretion, AlphaLISA, 16 h; active compounds read low; activity change, % at 57.5 µM; actives 4.7% (n = 360,000); in the data active = activity change below about -50%; inconclusive = mostly about -30% to -49%
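THP-1 cells pretreated 1 hr with compounds (up to 57.5 uM final), then stimulated with LPS (250 ng/mL final) plus ATP (1.25 mM final); secreted IL-1B measured by AlphaLISA after 16 hr, decreased signal indicating inhibition.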
TDP1 cell noCPT – qHTS for Inhibitors of human tyrosyl-DNA phosphodiesterase 1 (TDP1): qHTS in cells in absence of CPT. AID 686978, 2013. Potency, µM (series often up to 46.2 µM), inactives show at the top dose activity change, negative = growth inhibition, most hits filed as inhibitors. DT40 Tdp1-/- hTDP1 cells, no CPT, ATP luminescence, 48 h. actives 15% (n = 420,000); also: potency is read from the fitted curve at half-maximal effect; nearly all actives have a fitted effect of over 55% in size
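A cellular qHTS used chicken DT40 cells lacking endogenous Tdp1 but carrying stably transfected human TDP1. Compounds were applied without camptothecin, and cell growth kinetics were judged by ATP-dependent luminescence after ≥48 hr.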
DT40 TDP1 CPT – DT40-hTDP1 cell growth loss with CPT. Potency, µM (series often up to 46.2 µM), inactives show at the top dose activity change, negative = growth inhibition, hits mostly inhibitors. chicken DT40 Tdp1-/-;hTDP1 cells + 20 nM CPT, ATP luminescence, 48 h. actives 12% (n = 420,000); also: potency is read from the fitted curve at half-maximal effect; nearly all actives have a fitted effect of over 55% in size
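Chicken DT40 Tdp1-/- cells stably complemented with human TDP1 were seeded at 400 cells/well in medium containing 20 nM camptothecin, exposed to pin-transferred compounds, and grown at 37 °C for at least 48 hr. Viability was read as ATP luminescence.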
HT1080-NT tox – kills 2HG-producing HT-1080-NT fibrosarcoma cells; HT-1080-NT fibrosarcoma viability, CellTiter-Glo ATP luminescence, 48 h; Potency, µM (series often up to 46.1 µM), without a hit: at the top dose activity, negative = less viability, most hits filed as cytotoxic; actives 1.6% (n = 360,000);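 also: NT is the 2HG producing partner of a matched IDH1 knockdown line; potency is read from the fitted curve at half-maximal effect; 0% = DMSO-treated cells and -100% = media-only wells without cells; nearly all actives have a fitted effect of over 55% in size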
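Viability of the 2HG-overproducing fibrosarcoma line after 48 hours of compound exposure at 37 degrees C was determined by luminescence with CellTiter-Glo, and concentration-effect curves were then fitted and categorized.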
HT1080 IDH1KD tx – kills HT-1080 cells with IDH1 knockdown; actives 2% (n = 360,000); HT-1080 IDH1 knockdown viability, ATP luminescence, 48 h; Potency, µM (top dose mostly 46.1 µM), without a hit: at the top dose activity, negative = toxicity, hits mostly cytotoxic; AID 686971;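 also: potency is read from the fitted curve at half-maximal effect; 0% = DMSO wells and -100% = cell-free medium wells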
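HT-1080-IDH1KD cells (IDH1 knocked down), 750/well in RPMI with 5% FBS, treated with compound 48 h at 37 degrees C. Viability by CellTiter-Glo luminescence, normalised to DMSO and no-cell wells; concentration-response curves classed.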
* = called active by the depositor; ? = inconclusive; . = no result given. Unless noted, calls follow the shape of the dose curve; as a rule, active = well fitted curve in the direction sought with a large enough effect; inconclusive = small, poorly fitted or top-dose-only effect, or another doubt; inactive = no such curve, though single readings can be large; an effect the other way counts as inactive or inconclusive. Unless noted, % is scaled to controls: 0 for no effect and ±100 for the full control effect.

SMILES	IL-1B inflam inh	TDP1 cell noCPT	DT40 TDP1 CPT	HT1080-NT tox	HT1080 IDH1KD tx
Cc1cc(C)n(-c2ccc(C(=O)Nc3ccc(N4CCOCC4)cc3)cc2)n1	-17.7	-2.6%	2.7%	13.7%	11.8%
C=CCOc1ccc(/C=N/NC(=O)c2cc3c(OC)cc(OC)cc3[nH]2)cc1	-17.9	25.9µM*	?	?	?
O=C(NCCc1ccccc1)C1CCCN1C(=O)Nc1ccc(F)cc1 (stereo not given)	-1.6	14.6µM*	?	12.4%	6.5%
CCc1nc2ccc(C(=O)N(C)Cc3ccco3)cn2c1N(CC)C(=O)NCCc1ccccc1	8.6	?	-28.5%	18.6%	7.6%
O=C(CCC1CCCCC1)NCc1cccs1	-9.9	1.9%	-7.8%	8.2%	8.4%
CCn1c(SCC(=O)NNC(=O)c2ccc(OC)cc2)nnc1-c1cccnc1	13.8	?	14.0%	20.2%	14.1%
C=CCNCc1cccn1-c1sc2c(c1C#N)CCCC2	-20.4	20.6µM*	20.6µM*	0.9%	?
CN(C)CCNC(=O)c1cc2c(s1)-c1ccc(Cl)cc1SC2	-20.0	8.2µM*	2.59µM*	?	?
Cc1noc(Cn2c(=O)c3ccccc3n(CC(=O)Nc3ccc(C(C)C)cc3)c2=O)n1	.	16.4µM*	?	.	.
O=C(Nc1nc2c(s1)CCCC2)c1ccc2ncsc2c1	0.0	?	16.4µM*	?	-2.8%
Nc1ncnc2c1ncn2[C@@H]1O[C@H](C(=O)N2CCN(c3ccc(Cl)cn3)CC2)[C@@H](O)[C@H]1O	2.0	20.6µM*	-25.6%	?	?
Cn1nc(C(=O)OCc2ccc(F)cc2)c2ccccc2c1=O	21.5	?	2.1%	0.1%	7.5%
Cc1cc(C)c2c(N)c(C(=O)N3CCc4ccccc4C3)sc2n1	-11.9	29.1µM*	?	2.0%	-4.3%
Cc1cc(C)n(-c2ccc(C(=O)Nc3ccc4c(c3)OCO4)cc2)n1	-54.5*	?	?	-10.4%	-9.1%
COC(=O)c1sccc1NC(=O)Nc1ccc(F)cc1F	-10.8	-1.7%	-4.8%	17.5%	-0.1%
O=C1c2ccccc2NC(c2cccc(O)c2)N1NS(=O)(=O)c1ccccc1 (stereo not given)	-19.5	-31.6%	-0.8%	-1.3%	-3.1%
Cc1ccc(N=Cc2nc(-c3ccc(C)cc3)oc2O)cc1	-19.7	-9.1%	-20.7%	-0.8%	-6.8%
Cc1cc(=O)[nH]c(N2CCCNCC2)n1	-0.1	-13.2%	-28.8%	2.7%	8.1%
O=c1[nH]c(-c2ccc(F)cc2)nc2c1sc(=S)n2-c1ccccc1	40.5	6.51µM*	?	-0.8%	-1.7%
Cc1cc(/C=C2/C(=N)N3C(c4ccccc4)=CSC3=NC2=O)c(C)n1-c1ccccc1	25.8	13µM*	13µM*	0.5%	4.1%
CCOC(=O)C1(CC2CCCCO2)CCN(Cc2nc3ccccc3[nH]2)CC1 (stereo not given)	10.0	-10.3%	?	-3.4%	2.6%
c1ccc2c(c1)sc[n+]2CCC1CCCCC1	.	2.51µM*	5.01µM*	.	.
Cc1cc(C(O)c2ncc(-c3cccc(F)c3)[nH]2)ccc1F (stereo not given)	1.9	-25.2%	-6.7%	?	0.0%
O=C(C[n+]1ccc2ccccc2c1)c1ccc2ccc3ccccc3c2c1	?	4.11µM*	3.26µM*	?	?
COc1ccc(CC(N)c2csc(NC(=O)NCc3ccccc3)n2)cc1 (stereo not given)	-15.4	?	20.6µM*	?	18.4µM*
COc1ccc(S(=O)(=O)N2CCCC2CNC(=O)C(=O)NCc2ccccn2)cc1 (stereo not given)	-14.9	-7.7%	-20.4%	-4.5%	-0.4%
CCc1ccc(-n2c(=O)c3c(C)c(C)sc3n(CC(=O)NCC3CCCO3)c2=O)cc1 (stereo not given)	1.4	?	9.4%	0.0%	-1.2%
CCOC(=O)Cn1nnc(-c2cc(OC)c(OC)c(OC)c2)n1	?	-0.4%	-1.6%	23.1%	21.9%
Clc1ccc2c(NCc3ccco3)ncnc2c1	19.1	13µM*	14.6µM*	-12.2%	-15.7%
